{
  "source": "PubChem BioAssay AID623868",
  "about": "(Vanderbilt High Throughput Screening Facility, 2012)",
  "note": "Screen size: about 2,100 compounds; about 760 (36%) were called active. Only a sample is shown. Unmarked numbers belong to inactive results.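 Rule for the calls: active = thallium-flux fluorescence traces judged by eye to show enhanced or reduced glutamate response, manual score 1 or -1, so both directions (some results past the limit were not filed as active); inactive = the rest, including fluorescent or raised-baseline compounds.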",
  "data": [
    {"test": "thallium influx changes without GIRK channels – cell-based, HEK-293 rmGlu8, no GIRK, thallium flux, counter-screen for GIRK activator project, confirmation (AID 623868);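 note: extra codes mark interference with 3 for fluorescent and 4 for baseline rise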", "settings": "thallium flux fluorescence, at 10 µM, actives lie on both sides, codes: 1 enhancer, -1 blocker, 0 none, thallium stimulus containing EC20 glutamate", "values": [
      {"smiles": "CSCSC1=C(C#N)C(c2ccc(Cl)cc2)C(C(C)=O)=C(C)N1", "note": "(stereo not drawn)", "manual score": 0},
      {"smiles": "CCOC(=O)C1=C(CC)Nc2ccccc2N=C1NC(=O)Nc1ccc(Cl)c(Cl)c1", "manual score": 0},
      {"smiles": "CCN(CC)C(=O)CSc1nc2ccccc2c(=O)n1-c1ccccc1OC", "manual score": "-1 (active)"},
      {"smiles": "O=C(CSc1ccc2ccccc2c1Br)Nc1cccc(S(=O)(=O)NC2=NCCCCC2)c1", "manual score": "1 (active)"},
      {"smiles": "COC(=O)c1c(NS(=O)(=O)c2cccs2)sc2c1CCCC2", "manual score": "1 (active)"},
      {"smiles": "O=C(CSc1nc2ccccc2[nH]1)NC1CCCc2ccccc21", "note": "(stereo not drawn)", "manual score": 0},
      {"smiles": "Cc1ccc(N=Cc2cc3c(cc2O)OC(N)=C(C#N)C3c2ccccc2)cc1", "note": "(stereo not drawn)", "manual score": "-1 (active)"},
      {"smiles": "CCN(C(=O)CSc1nc2ccccc2n1CCc1ccccc1)C1CCS(=O)(=O)C1", "note": "(stereo not drawn)", "manual score": 0},
      {"smiles": "S=C(NCc1ccc(Cl)cc1Cl)Nc1ccccc1", "manual score": 0},
      {"smiles": "CC(=O)c1ccc(OC(=O)N(c2ccccc2)c2ccccc2)cc1", "manual score": 0},
      {"smiles": "CC(C)CN1C(=O)/C(=C/c2cccs2)NC1=S", "manual score": "1 (active)"},
      {"smiles": "S=c1nn[nH]n1C12CC3CC(CC(C3)C1)C2", "manual score": "1 (active)"},
      {"smiles": "CCOC(=O)C1(C(C)(C)CC)CC(CSc2nc3ccccc3[nH]2)OC1=O", "note": "(stereo not drawn)", "manual score": 0},
      {"smiles": "C=CCNc1nc(N2CCCC2)nc2ccccc12", "manual score": 0},
      {"smiles": "CC(C)(C)c1csc(NC(=O)c2ccc3nccnc3c2)n1", "manual score": 0},
      {"smiles": "CCN1CCN(c2ccc(NC(=O)CCc3c(C)nc4c(-c5ccccc5)c(C)nn4c3C)cc2)CC1", "manual score": 0},
      {"smiles": "CCC1CCCCN1C(=O)c1cc2cc(Br)ccc2oc1=O", "note": "(stereo not drawn)", "manual score": 0},
      {"smiles": "CCOC(=O)C1=C(C)OC(N)=C(C#N)C1c1cncc(-c2ccc(F)cc2)c1", "note": "(stereo not drawn)", "manual score": 0},
      {"smiles": "Cc1ccc(OCC(=O)N/N=C\\c2ccc(-c3cccc(C(=O)O)c3)o2)c(C)c1", "manual score": 0},
      {"smiles": "CC1(C)Cc2nc(NCCN3CCOCC3)c(C#N)cc2CO1", "manual score": 0},
      {"smiles": "O=c1c2c3c(sc2nc2n1CCCCC2)CCCCC3", "manual score": 0},
      {"smiles": "COc1cccc(C(=O)NC(=S)N2CCN(c3ccc(C(F)(F)F)cc3[N+](=O)[O-])CC2)c1", "manual score": "1 (active)"},
      {"smiles": "CCC1=NN(C(=O)c2cccc(Br)c2)C(O)(c2ccc(Br)cc2)C1", "note": "(stereo not drawn)", "manual score": "1 (active)"},
      {"smiles": "COCCn1nnnc1C(c1ccccc1)N1CCN(c2ccccc2)CC1", "note": "(stereo not drawn)", "manual score": 0},
      {"smiles": "COc1ccc(OC)c(C2C(C(=O)c3cccs3)=C(O)C(=O)N2c2cc(C)on2)c1", "note": "(stereo not drawn)", "manual score": "-1 (active)"},
      {"smiles": "O=C(N/C(=N\\O)c1ccccc1)Nc1ccc(Cl)cc1", "manual score": 0},
      {"smiles": "COc1ccc(C(OC(=O)c2cccs2)C(=O)NCC2CCCO2)cc1", "note": "(stereo not drawn)", "manual score": 0},
      {"smiles": "O=C(c1ccc2c(=O)n(C3CCCC3)c(=S)[nH]c2c1)N1CCc2ccccc21", "manual score": 0},
      {"smiles": "CCOC(=O)c1c(-c2ccc(C)o2)csc1NC(=S)NC(=O)c1cccs1", "manual score": 0},
      {"smiles": "Cc1ccc(NC(=S)c2nc3ccccc3[nH]2)c(C)c1", "manual score": "1 (active)"},
      {"smiles": "Cc1ccc(Nc2n[nH]c(C)c2[N+](=O)[O-])cc1C", "manual score": 0},
      {"smiles": "CCOc1ccccc1C1CC(=O)NC(SCC)=C1C#N", "note": "(stereo not drawn)", "manual score": 0},
      {"smiles": "COCCCNc1c2c3c(cccc3[nH]c1=O)C(=O)c1ccccc1-2", "manual score": 3},
      {"smiles": "CCNC(=S)N/N=C/c1c(Cl)cccc1Cl", "manual score": "1 (active)"},
      {"smiles": "Cc1cccc(OCC(O)Cn2c(=N)n(CCN3CCCCC3)c3ccccc32)c1", "note": "(stereo not drawn)", "manual score": 0},
      {"smiles": "COc1ccc(/C=C2\\C(=O)NC(=S)N2C(=O)c2ccc(F)cc2)cc1", "manual score": "1 (active)"},
      {"smiles": "Cc1nc2c(-c3ccccc3)c(C)[nH]n2c(=O)c1Cl", "manual score": 0},
      {"smiles": "Cc1ccc(OCC(=O)NNC(=O)C(C)Sc2ncnc3sc(C)c(C)c23)cc1", "note": "(stereo not drawn)", "manual score": "1 (active)"},
      {"smiles": "O=c1c2ccccc2nc(SCc2cn3ccsc3n2)n1-c1ccc(F)cc1", "manual score": "-1 (active)"},
      {"smiles": "CCCn1c(SC(C(=O)Nc2cc(C)ccc2OC)c2ccccc2)nc2ccccc2c1=O", "note": "(stereo not drawn)", "manual score": "1 (active)"},
      {"smiles": "Cc1ccc(C)c(NC(=S)N=Nc2c(O)n(C)c3ccc(S(=O)(=O)N4CCOCC4)cc23)c1", "manual score": "1 (active)"},
      {"smiles": "COC(=O)COn1c(SC(C)C)nc2ccccc2c1=O", "manual score": 0},
      {"smiles": "CCOC(=O)CC1=C(C(=O)OCC)C(c2cccs2)C(C#N)=C(N)O1", "note": "(stereo not drawn)", "manual score": -0.5},
      {"smiles": "CC(C)OCCCn1c(=S)[nH]c2cc3c(cc2c1=O)OCO3", "manual score": "1 (active)"},
      {"smiles": "O=C(CCSCc1cccc(Cl)c1)NCCc1ccc(Cl)cc1", "manual score": 0},
      {"smiles": "Cc1ccc(C(=O)c2ccc(N3CCOCC3)c(F)c2)cc1", "manual score": 0},
      {"smiles": "COc1cc(CNc2ccc(N3CCCC3)cc2)ccc1OCc1ccccc1", "manual score": 0},
      {"smiles": "CC1CC(C)CN(Cc2nc(N)nc(Nc3ccc4ccccc4c3)n2)C1", "note": "(stereo not drawn)", "manual score": 0},
      {"smiles": "CCCn1c(=N)n(CCOc2ccc(OC)cc2)c2ccccc21", "manual score": 0},
      {"smiles": "CCc1ccc2c(c1)c(N=NC1=NC(=O)CS1)c(O)n2CC", "manual score": "1 (active)"},
      {"smiles": "CCOC(=O)C(CC)Sc1nnc2cc(C)c3ccccc3n12", "note": "(stereo not drawn)", "manual score": "-1 (active)"},
      {"smiles": "CCCCCNc1nc(-c2ccccc2)cs1", "manual score": 0},
      {"smiles": "Fc1cccc(C2NN=C(c3ccccc3)S2)c1", "note": "(stereo not drawn)", "manual score": "1 (active)"},
      {"smiles": "CCCCCNC(=O)c1ccc2c(=O)[nH]c3c(C(=O)NCC4CCCO4)sc(=S)n3c2c1", "note": "(stereo not drawn)", "manual score": "-1 (active)"},
      {"smiles": "Cc1ccc2oc(-c3cccc(NC(=S)NC(=O)c4cccs4)c3)nc2c1", "manual score": "1 (active)"},
      {"smiles": "CCOc1ccccc1C(=O)N1c2ccccc2Sc2ccccc21", "manual score": 0},
      {"smiles": "CCC(Sc1ccc2nnc(-c3ccc(F)cc3)n2n1)C(=O)OC", "note": "(stereo not drawn)", "manual score": "-1 (active)"},
      {"smiles": "Cc1ccc(C(=O)NC2(C(F)(F)F)N=C3SCCN3C2=O)cc1", "note": "(stereo not drawn)", "manual score": 0},
      {"smiles": "CC(=O)c1c(C(C)=O)c(C)n(-c2nc(-c3cccs3)c(C)s2)c1C", "manual score": 0},
      {"smiles": "CCOc1ccc(Br)cc1/C(C)=N\\NC1=NCCN1", "manual score": 0},
      {"smiles": "CSc1nc(Sc2ccccc2)c2ccccc2n1", "manual score": 0},
      {"smiles": "CC(C)c1nc(N2CCN(C(=O)c3ccccc3)CC2)c(C#N)c2c1COC(C)(C)C2", "manual score": 0},
      {"smiles": "COc1cc(NC(=O)CSc2nccc(C)n2)c(C)cc1[N+](=O)[O-]", "manual score": 0},
      {"smiles": "CC(Oc1ccc(Cl)cc1)C(=O)N/N=C/c1ccsc1", "note": "(stereo not drawn)", "manual score": 0},
      {"smiles": "CCCN(CCC)CCCOC(=O)c1ccc(Cl)cc1Cl", "manual score": 0},
      {"smiles": "Cn1c(SCC(=O)c2cc3ccccc3o2)nnc1-c1ccccc1", "manual score": 0},
      {"smiles": "Cc1nc(C)c(C(=O)Nc2ccc(Oc3ccccc3)cc2)o1", "manual score": 0},
      {"smiles": "CCOC(=O)C1=C(CC)Nc2ccccc2N=C1NC(=O)c1ccc(S(=O)(=O)N(C)C)cc1", "manual score": -0.5},
      {"smiles": "CCOC(=O)Cn1c(=O)oc2cc(S(=O)(=O)NCCCc3ccccc3)ccc21", "manual score": 0},
      {"smiles": "COc1cc(/C=C2/C(=O)N=C(N)N2C)cc(OC)c1OC", "manual score": 0},
      {"smiles": "COc1ccccc1C(=O)NNC(=S)NC(=O)c1ccco1", "manual score": "1 (active)"},
      {"smiles": "Cc1ccc(NC(=S)NNc2ncc(C(F)(F)F)cc2Cl)c(C)c1", "manual score": "1 (active)"},
      {"smiles": "O=C(COc1ccc(Br)cc1Cl)NC(=S)N1CCc2ccccc21", "manual score": 0},
      {"smiles": "CCCn1c(O)c(N=NC(=O)c2ccco2)c2ccccc21", "manual score": "1 (active)"},
      {"smiles": "CCC/C(=N/NC(=O)c1cccc(Cl)c1)c1ccccc1", "manual score": "1 (active)"},
      {"smiles": "COc1ccc(NC(=O)Nc2ccccc2OC)cc1", "manual score": 0},
      {"smiles": "O=C(CSCc1ccc(Br)cc1)N=Nc1c(O)[nH]c2ccccc12", "manual score": "1 (active)"},
      {"smiles": "COC(=O)c1ccc(-n2c(C)cc(C(=O)CSc3ccc(NC(C)=O)cc3)c2C)cc1", "manual score": 0},
      {"smiles": "OC(c1ccccc1)C1CN(Cc2ccccc2)CCC1(O)c1ccccc1", "note": "(stereo not drawn)", "manual score": 0},
      {"smiles": "CCC(/C=N/NC(=O)C1COc2ccccc2O1)CC", "note": "(stereo not drawn)", "manual score": 0},
      {"smiles": "CCCn1c(NCc2ccc(N(C)C)cc2)nc2ccccc21", "manual score": 0},
      {"smiles": "Cc1ccc(S(=O)(=O)N/N=C/c2ccc(OC3CSC3)cc2)cc1", "manual score": 0},
      {"smiles": "COC(=O)C1CCCN1C(=O)c1cccs1", "note": "(stereo not drawn)", "manual score": 0},
      {"smiles": "CC1=CC(=O)OC1Cc1ccncc1", "note": "(stereo not drawn)", "manual score": 0},
      {"smiles": "O=c1[nH]c2ccccc2n1CCC1CCCCC1", "manual score": 0},
      {"smiles": "Cc1cc(N2C(=O)C(O)=C(C(=O)c3ccc(C)o3)C2c2cccs2)no1", "note": "(stereo not drawn)", "manual score": "-1 (active)"},
      {"smiles": "CCOC(=O)c1c(NS(=O)(=O)c2ccc(Br)cc2)sc2c1CCC2", "manual score": "1 (active)"},
      {"smiles": "Cc1ccc(-n2c(CSc3nc(C)cc(C)n3)nnc2SCC(=O)NCc2ccco2)cc1", "manual score": 0},
      {"smiles": "CCCOc1ccc(/C=N/NC(=O)C(=O)Nc2ccccn2)cc1", "manual score": 1.5},
      {"smiles": "FC(F)(F)c1cccc(NC(=S)NC2CCCC2)c1", "manual score": 0},
      {"smiles": "O=C(COC(=O)C1CC(=O)N(Cc2ccccc2)C1)Nc1ccc2c(c1)OCO2", "note": "(stereo not drawn)", "manual score": 0},
      {"smiles": "Brc1ccccc1C1=Nn2c(nnc2-c2ccccc2)SC1", "manual score": 0},
      {"smiles": "O=C(NC(=S)N1CCCc2ccccc21)c1ccc(Br)cc1", "manual score": "1 (active)"},
      {"smiles": "CC(C)Oc1ccc(C2CC(=O)N(c3ccccc3)C2=O)cc1", "note": "(stereo not drawn)", "manual score": 0},
      {"smiles": "CCCCOc1ccc(C(=O)OC2CC(C)N(C)CC2C)cc1", "note": "(stereo not drawn)", "manual score": 0},
      {"smiles": "CC(C)NC(=S)NC(=O)c1ccc(Cl)cc1Cl", "manual score": "1 (active)"},
      {"smiles": "CCC(C)c1ccc(NC(=S)Nc2ccc(OC)c(OC)c2)cc1", "note": "(stereo not drawn)", "manual score": 0},
      {"smiles": "CCCc1ccc(C(=O)N2CCN(c3ccccc3OCC)CC2)cc1", "manual score": "-1 (active)"},
      {"smiles": "CC(C)(C)NC(=O)C(=O)NNC(=O)COc1ccc(Br)cc1", "manual score": "1 (active)"},
      {"smiles": "O=C1c2ccsc2SCCN1Cc1c(Cl)cccc1Cl", "manual score": 0},
      {"smiles": "Cc1cc(C)c2[nH]c(=S)cc(C)c2c1", "manual score": "1 (active)"},
      {"smiles": "Cc1ccc2nc(NC(=S)NC(=O)c3cccs3)sc2c1", "manual score": 0.5},
      {"smiles": "CCOC(=O)c1cc(NC(=O)SCC(=O)O)c(C)nc1C", "manual score": 0}
    ]}
  ]
}
